# Test results from PubChem BioAssay AID651871 (Sanford-Burnham Center for Chemical Genomics, 2012).
# System: HL-1
# Test: cardiomyocyte survival under oxidative or metabolic stress – cell-based, panel, H9c2 and HL-1, ATP luminescence, set 2, SAR follow-up (AID 651871);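 further: cells exposed to stressor for 2 h before ATP readout; reference of the scale not given here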
# Settings: H9c2/HL-1 cardiomyocytes, 2-deoxyglucose stress, with 2-deoxyglucose, run 11, at 19.8 µM (top of the series)
smiles,measurement,value
COc1ccc2c(c1OC)C(=O)N1c3ccccc3C(=O)N(Cc3cccc(Cl)c3Cl)C21 (stereo unspecified),activity (protection/inhibition),40%
